# Results filed as inconclusive are left out. The source made the active and inactive calls. Unless noted, the call rests on the fitted dose curve; in most records, active means well fitted curve in the direction sought with a large enough effect; inconclusive means small, poorly fitted or top-dose-only effect, or another doubt; inactive means no such curve, though single readings can be large; an effect the other way counts as inactive or inconclusive.
# Experiments:
# [1] = AP1 Signaling Pathway (AID 357; active means well fitted curve in either direction with a large enough effect, not every such curve was filed as active; further: on the % scale 0 is the no-effect control and ±100 the full control effect); conditions: ME-180 AP-1-bla reporter, EGF-induced, beta-lactamase ratio, 5 h; at 7.69 µM (top of the series) unless noted
# How it was run: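 Titration-series screen for positive or negative modulators of EC50 EGF-induced signaling in ME-180 cells carrying an AP-1-driven beta-lactamase reporter. After 5 hours at 37 degrees Celsius, CCF4 460nm/530nm emission ratio gave %Activity; AC50 values derived.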
# [2] = target: Cytochrome P450 1A2 (Homo sapiens) (UniProt P05177); experiment: p450-cyp1a2 (AID 410; calls by dose curve; further: potency means the concentration at half of the fitted maximal effect); conditions: recombinant CYP1A2, luciferin-ME demethylation, luminescence; series mostly up to 57 µM
# How it was run: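 Luminescent readout of luciferin formed from Luciferin-ME by human CYP1A2; data normalized against complete inhibition by 57 uM furafylline. Enzyme 20nM, substrate 100uM at Km, 100mM KPO4 buffer, 60 min reaction at room temperature.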
# [3] = Stat Signaling Pathway (AID 446; active means well fitted curve in either direction with a large enough effect, not every such curve was filed as active;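 further: ME-180 cervical cancer cells given 40 pM IL-6 alongside compound; SIE-controlled beta-lactamase reporter measured as 460/530 nm FRET emission ratio; on the % scale 0 is the no-effect control and ±100 the full control effect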); conditions: ME-180 (cervical carcinoma) SIE beta-lactamase reporter, IL-6 stimulated, 5 h; at 7.69 µM (top of the series) unless noted
# How it was run: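 IL-6/STAT signaling read in ME-180 cells via an SIE beta-lactamase reporter. Stimulus was 40 pM IL-6 (its AC50) for 5 hrs, so both activation and inhibition register.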
# [4] = target: Glucocorticoid receptor (Homo sapiens) (UniProt P04150); experiment: GR-GFP Redistribution (AID 450;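 active means compounds whose dose series gives a full or clear partial fitted curve of increased nuclear translocation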; further: potency means the concentration at half of the fitted maximal effect); conditions: U2OS GR-GFP nuclear translocation, laser cytometry, 2 h
# [5] = target: Glucocorticoid receptor (Homo sapiens) (UniProt P04150); experiment: GR-EFC Redistribution (AID 451; calls by dose curve; further: potency means the concentration at half of the fitted maximal effect); conditions: CHO-K1 GR-EFC translocation, beta-gal luminescence, 2 h
# How it was run: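 Translocation of GR-ED fusion to nuclear EA restores b-gal, read by luminescence after 1 h room-temperature detection. Engineered CHO-K1 biosensor cells, 1,000/well, exposed 2 h at 37 C to titrations up to 46 uM final.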
# [6] = target: Cytochrome P450 3A4 (Homo sapiens) (UniProt P08684); experiment: qHTS Assay for Activators of Cytochrome P450 3A4 (AID 885); conditions: recombinant CYP3A4, Luciferin-PPXE luminescence, 60 min; series mostly up to 57.1 µM; further: nearly all actives have a fitted effect of over 65% in size
# How it was run: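 Quantitative HTS format: compounds preincubated with 20nM human CYP3A4 and Luciferin-PPXE substrate at KM, reaction started by NADPH regeneration, stopped after 60 min, luciferase luminescence read 20 min later.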
# [7] = qHTS Assay for Lipid Storage Modulators (AID 1519; calls by dose curve); conditions: Drosophila S3 cells, BODIPY lipid droplet/cell ratio, laser cytometry, cells loaded with oleic acid; for activity change, negative = inhibition: at 57.5 µM (top of the series)
# How it was run: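 Cells seeded at 5,000 per well were treated with compounds over a concentration series and loaded with oleic acid (400 uM, as added). Lipid droplet fluorescence (488 nm excitation, 500-530 nm channel) was read by laser-scanning cytometry and normalized to 20 uM Triacsin C.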
# [8] = Confirmation and Secondary Assay for Modulators of Hemoglobin Beta Chain Splicing at IVS2 654 locus (AID 910); conditions: HeLa EGFP-654 splicing reporter, GFP fluorescence, 48 h; series mostly up to 38.3 µM;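 further: HeLa cells stably carrying EGFP split by mutant beta-globin IVS2-654 intron; per-well total GFP intensity by laser scanning cytometry after 2-day treatment; % of control where 0% means no effect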
# How it was run: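 Readout: per-well total peak green fluorescence (488 nm ex, 500–520 nm em) from objects 5–250 µm, reflecting correct splicing of an EGFP-654 reporter. Compounds were applied for 2 days at 37 °C to overnight-plated HeLa EGFP-654 cells; controls were DMSO and 500 nM IVS2-654 PNA.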
# [9] = Confirmation and Secondary Assay for Modulators of Hemoglobin Beta Chain Splicing at IVS2 705 locus (AID 930); conditions: HeLa EGFP-705 splicing reporter, GFP fluorescence, 48 h; series mostly up to 38.3 µM;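 further: HeLa cells stably expressing the EGFP-705 splicing reporter; GFP fluorescence per well restored by corrected splicing of the IVS2-705 intron in EGFP; % of control where 0% means no effect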
# How it was run: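 HeLa IVS2-705 EGFP reporter cells, 500/well, compound 2 d at 37C; correct splicing yields fluorescent EGFP. Control: 500 nM antisense PNA. Read-out: total peak GFP intensity.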
# [10] = target: Lysosomal acid glucosylceramidase (Homo sapiens) (UniProt P04062); experiment: Glucocerebrosidase-p2 (AID 348; in the data active means potency below about 10 µM; further: potency means the concentration at half of the fitted maximal effect); conditions: purified GBA, blue fluorogenic substrate, 40 min
# How it was run: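 Compounds titrated from 0.6 nM upwards against 0.2 nM enzyme in pH 5.9 citric acid/KH2PO4, taurocholate, tween-20; blue fluorogenic substrate 80 uM, 40 min room temperature, stopped and read Ex 365/Em 440 for AC50.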
# [11] = NFAT Signaling Pathway (AID 444; active means well fitted curve in either direction with a large enough effect, not every such curve was filed as active;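 further: carbachol stimulus at about its EC50 of 1 µM final; on the % scale 0 is the no-effect control and ±100 the full control effect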); conditions: Jurkat NFAT-bla M1, carbachol, beta-lactamase ratio, 5 h; at 7.69 µM (top of the series) unless noted
# How it was run: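 Read-out: CCF4 FRET ratio (460 nm/530 nm) after 1 h RT dye loading, used for %activity and AC50 from titration series. Cells: Jurkat NFAT-β-lactamase/M1 line, treated with compound plus 1 uM carbachol for 5 h, 37 °C.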
# [12] = target: Mitogen-activated protein kinase 10 (Mus musculus) (UniProt Q61831); experiment: JNK3 AlphaScreen Assay (AID 530; active means well fitted curve in either direction with a large enough effect, not every such curve was filed as active;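 further: kinase came from lysate of stimulated human HepG2 cells; signal reports phosphorylation of biotinylated GST-cJun 1-79 at Ser73 with 10 µM ATP; on the % scale 0 is the no-effect control and ±100 the full control effect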); conditions: JNK3 lysate, c-Jun phosphorylation; series mostly up to 57.1 µM
# How it was run: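 Compound titrations were preincubated 15 minutes at room temperature with substrate, antibody and pre-activated JNK3-containing HepG2 lysate. Reactions were started with 10 uM ATP and stopped with EDTA-containing bead buffer for AlphaScreen detection.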
# [13] = target: 3',5'-cyclic-AMP phosphodiesterase 4B (Homo sapiens) (UniProt Q07343); experiment: qHTS Assay for Inhibitors of PDE-IV (AID 607; active means well fitted activation curve with a large enough effect in the main read-out, with a control signal flat, not every such curve was filed as active; further: % of control where 0% means no effect); conditions: HEK293 ACTOne CNG channel cells, membrane potential fluorescence; series mostly up to 22.9 µM
# How it was run: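 Live HEK293 cells with a modified cyclic nucleotide-gated (CNG) channel report intracellular cAMP via membrane-potential dye fluorescence (ex 535/em 590 nm). Endogenous PDE-IV was targeted. Compounds were tested at up to 22.9 uM final; RO 20-1724 100 uM served as control.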
# [14] = target: Dual specificity protein kinase CLK4 (Homo sapiens) (UniProt Q9HAZ1); experiment: qHTS Assay for Inhibitors of CDC-like Kinase 4 (Kinase-Glo Assay) (AID 1770); conditions: recombinant Clk4, Kinase-Glo ATP depletion luminescence; series mostly up to 66.7 µM; further: nearly all actives have a fitted effect of over 65% in size; further: potency means the concentration at half of the fitted maximal effect
# How it was run: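 Recombinant human Clk4 (25 nM) phosphorylated RS repeat peptide (100 uM) with 1 uM ATP in Tris pH 7.5/MgCl2/EGTA/DTT/Triton buffer for 4.5 h at room temperature. Residual ATP was quantified by Kinase-Glo luciferase luminescence.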
# [15] = target: Dual specificity protein kinase CLK4 (Homo sapiens) (UniProt Q9HAZ1); experiment: qHTS Assay for Inhibitors of CDC-like Kinase 4 (ADP-Glo Assay) (AID 1771); conditions: recombinant CLK4, ADP-Glo luminescence; series mostly up to 80 µM; further: nearly all actives have a fitted effect of over 70% in size; further: potency means the concentration at half of the fitted maximal effect
# How it was run: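 Luminescence from ADP-Glo reports ADP produced by 25 nM Clk4 acting on 100 uM RS repeat peptide with 1 uM ATP over 1 hr at room temperature; residual ATP is depleted before ADP is converted to ATP for detection.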
# [16] = target: Dual specificity protein kinase CLK4 (Homo sapiens) (UniProt Q9HAZ1); experiment: qHTS Assay for Inhibitors of CDC-like Kinase 4 (ADP-FP Assay) (AID 1795); conditions: Transcreener ADP fluorescence polarization; series mostly up to 50 µM; further: nearly all actives have a fitted effect of over 60% in size; further: potency means the concentration at half of the fitted maximal effect
# How it was run: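 Recombinant human Clk4 (6.25 nM) phosphorylated RS repeat peptide (100 uM) with 1 uM ATP in Tris pH 7.5/MgCl2/EGTA/DTT/Triton buffer for one hour. ADP was quantified by Transcreener competitive fluorescence polarization against an ADP calibration curve.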
# [17] = target: Ubiquitin carboxyl-terminal hydrolase 1 (Homo sapiens) (UniProt O94782); experiment: Inhibitors of USP1/UAF1: Pilot qHTS (AID 504865); conditions: purified USP1/UAF1, Ub-rhodamine cleavage fluorescence; series mostly up to 54.9 µM;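 further: rhodamine fluorescence freed from ubiquitin-rhodamine substrate followed over time; top concentration of the series differs between compounds; on the % scale 0 is the no-effect control and ±100 the full control effect; nearly all actives have a fitted effect of over 35% in size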
# How it was run: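 USP1/UAF1 complex (1nM) preincubated with compound 15 min at room temperature, then Ub-Rho substrate (150nM final) added. Fluorescence read kinetically at 480/540 nm, 6 reads every 60 seconds. Buffer: 50mM HEPES pH 7.8, 0.5mM EDTA, 0.1 mg/ml BSA, 1mM TCEP, 0.01% Tween-20.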
# [18] = measured here: cell count channel max response
# [19] = measured here: lipid channel max response
# Glucocorticoid receptor (Homo sapiens), sequence (P04150 whole entry, looked up, the tested form may be a part): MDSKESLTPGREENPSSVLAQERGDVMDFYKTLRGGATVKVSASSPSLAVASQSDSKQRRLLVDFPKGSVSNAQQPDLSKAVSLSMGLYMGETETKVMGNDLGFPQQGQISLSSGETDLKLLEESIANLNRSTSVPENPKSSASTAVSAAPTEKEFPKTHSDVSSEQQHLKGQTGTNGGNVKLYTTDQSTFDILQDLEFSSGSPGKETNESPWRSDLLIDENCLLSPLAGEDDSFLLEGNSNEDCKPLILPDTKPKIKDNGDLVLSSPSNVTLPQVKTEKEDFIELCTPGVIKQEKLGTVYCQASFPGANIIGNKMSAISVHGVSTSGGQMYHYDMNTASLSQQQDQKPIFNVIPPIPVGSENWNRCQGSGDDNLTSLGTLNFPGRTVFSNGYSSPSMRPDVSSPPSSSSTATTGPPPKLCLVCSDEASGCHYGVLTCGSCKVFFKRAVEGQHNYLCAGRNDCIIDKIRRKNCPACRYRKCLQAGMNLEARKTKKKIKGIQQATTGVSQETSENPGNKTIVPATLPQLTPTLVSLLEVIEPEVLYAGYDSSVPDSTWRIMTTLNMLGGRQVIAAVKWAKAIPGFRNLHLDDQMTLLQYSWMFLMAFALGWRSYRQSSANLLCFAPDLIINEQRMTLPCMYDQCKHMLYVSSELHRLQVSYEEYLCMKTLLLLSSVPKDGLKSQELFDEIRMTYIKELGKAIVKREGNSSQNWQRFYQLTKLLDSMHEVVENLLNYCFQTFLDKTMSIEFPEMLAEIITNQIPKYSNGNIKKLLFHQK
# Dual specificity protein kinase CLK4 (Homo sapiens), sequence (Q9HAZ1 whole entry, looked up): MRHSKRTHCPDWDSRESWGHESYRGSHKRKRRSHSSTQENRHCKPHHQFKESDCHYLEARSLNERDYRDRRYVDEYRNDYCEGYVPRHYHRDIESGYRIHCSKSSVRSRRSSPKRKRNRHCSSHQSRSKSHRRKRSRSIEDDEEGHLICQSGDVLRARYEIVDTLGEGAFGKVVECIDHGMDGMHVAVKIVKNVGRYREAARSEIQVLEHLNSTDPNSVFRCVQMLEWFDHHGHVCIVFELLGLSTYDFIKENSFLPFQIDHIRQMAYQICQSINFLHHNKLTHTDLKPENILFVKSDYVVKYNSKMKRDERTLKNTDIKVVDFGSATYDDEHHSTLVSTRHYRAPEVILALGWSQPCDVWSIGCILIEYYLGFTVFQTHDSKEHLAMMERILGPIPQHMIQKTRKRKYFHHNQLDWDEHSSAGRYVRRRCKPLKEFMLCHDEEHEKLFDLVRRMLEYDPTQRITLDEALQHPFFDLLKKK
# Ubiquitin carboxyl-terminal hydrolase 1 (Homo sapiens), sequence (O94782 whole entry, looked up): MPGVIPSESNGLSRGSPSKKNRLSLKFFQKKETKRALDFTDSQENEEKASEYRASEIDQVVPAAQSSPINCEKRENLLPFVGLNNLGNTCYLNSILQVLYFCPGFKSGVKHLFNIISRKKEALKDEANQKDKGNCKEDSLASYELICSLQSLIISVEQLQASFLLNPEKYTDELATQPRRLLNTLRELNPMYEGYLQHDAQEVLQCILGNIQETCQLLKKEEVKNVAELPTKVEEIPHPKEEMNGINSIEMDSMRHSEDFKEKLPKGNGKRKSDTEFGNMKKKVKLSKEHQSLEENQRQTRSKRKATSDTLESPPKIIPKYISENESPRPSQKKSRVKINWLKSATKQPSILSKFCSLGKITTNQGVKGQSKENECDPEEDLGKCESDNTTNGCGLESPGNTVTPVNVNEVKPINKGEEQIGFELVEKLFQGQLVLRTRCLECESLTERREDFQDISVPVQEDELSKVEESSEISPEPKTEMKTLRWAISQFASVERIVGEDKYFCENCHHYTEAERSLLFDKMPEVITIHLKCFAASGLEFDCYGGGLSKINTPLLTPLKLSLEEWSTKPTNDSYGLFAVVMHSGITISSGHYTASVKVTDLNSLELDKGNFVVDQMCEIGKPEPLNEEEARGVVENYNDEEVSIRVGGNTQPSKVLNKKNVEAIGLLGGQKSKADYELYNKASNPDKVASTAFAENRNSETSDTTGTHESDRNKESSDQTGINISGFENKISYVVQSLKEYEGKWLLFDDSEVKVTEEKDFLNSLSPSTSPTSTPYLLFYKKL
# Cytochrome P450 1A2 (Homo sapiens), sequence (P05177 whole entry, looked up): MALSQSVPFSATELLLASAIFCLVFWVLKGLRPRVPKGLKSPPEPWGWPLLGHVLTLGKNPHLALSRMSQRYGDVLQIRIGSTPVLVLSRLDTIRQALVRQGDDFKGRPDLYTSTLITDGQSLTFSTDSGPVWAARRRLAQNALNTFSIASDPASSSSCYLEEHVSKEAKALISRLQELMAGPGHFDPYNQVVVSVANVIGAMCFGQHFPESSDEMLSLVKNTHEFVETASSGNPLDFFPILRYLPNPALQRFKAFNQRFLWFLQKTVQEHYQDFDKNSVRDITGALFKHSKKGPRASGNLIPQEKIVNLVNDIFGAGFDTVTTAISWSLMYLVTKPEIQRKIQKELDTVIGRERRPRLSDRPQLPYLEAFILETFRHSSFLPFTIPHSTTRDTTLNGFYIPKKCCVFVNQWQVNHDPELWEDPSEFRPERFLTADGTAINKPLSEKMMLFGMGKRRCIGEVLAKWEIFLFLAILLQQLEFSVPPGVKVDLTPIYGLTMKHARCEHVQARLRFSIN
# Lysosomal acid glucosylceramidase (Homo sapiens), sequence (P04062 whole entry, looked up): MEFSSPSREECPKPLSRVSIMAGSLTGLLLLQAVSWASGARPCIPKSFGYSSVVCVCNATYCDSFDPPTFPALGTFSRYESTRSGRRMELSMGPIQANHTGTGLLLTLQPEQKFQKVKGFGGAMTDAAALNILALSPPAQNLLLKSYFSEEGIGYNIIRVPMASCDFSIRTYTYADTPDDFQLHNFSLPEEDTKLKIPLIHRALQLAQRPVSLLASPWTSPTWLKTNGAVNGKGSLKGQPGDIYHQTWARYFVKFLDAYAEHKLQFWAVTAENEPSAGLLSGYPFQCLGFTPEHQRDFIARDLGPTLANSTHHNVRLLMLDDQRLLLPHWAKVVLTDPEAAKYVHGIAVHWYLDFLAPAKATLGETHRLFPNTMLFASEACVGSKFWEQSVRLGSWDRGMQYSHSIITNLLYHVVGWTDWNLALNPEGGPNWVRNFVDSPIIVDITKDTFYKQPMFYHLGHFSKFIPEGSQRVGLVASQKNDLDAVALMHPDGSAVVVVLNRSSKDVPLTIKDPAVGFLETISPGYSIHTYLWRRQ
# Cytochrome P450 3A4 (Homo sapiens), sequence (P08684 whole entry, looked up): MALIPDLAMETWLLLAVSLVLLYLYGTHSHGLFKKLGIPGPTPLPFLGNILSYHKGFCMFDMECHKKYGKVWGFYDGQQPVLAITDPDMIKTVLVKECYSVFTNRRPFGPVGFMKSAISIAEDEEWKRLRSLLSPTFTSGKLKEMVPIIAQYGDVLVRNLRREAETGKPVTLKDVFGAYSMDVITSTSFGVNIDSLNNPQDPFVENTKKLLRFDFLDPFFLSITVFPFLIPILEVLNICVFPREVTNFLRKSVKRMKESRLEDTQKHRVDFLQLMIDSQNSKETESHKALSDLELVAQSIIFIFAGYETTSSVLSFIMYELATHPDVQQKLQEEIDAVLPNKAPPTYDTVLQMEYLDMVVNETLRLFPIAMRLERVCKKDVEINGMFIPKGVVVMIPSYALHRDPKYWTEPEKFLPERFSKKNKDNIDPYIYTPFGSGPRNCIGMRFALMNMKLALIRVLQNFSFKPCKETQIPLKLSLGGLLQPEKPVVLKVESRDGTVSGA
# 3',5'-cyclic-AMP phosphodiesterase 4B (Homo sapiens), sequence (Q07343 whole entry, looked up): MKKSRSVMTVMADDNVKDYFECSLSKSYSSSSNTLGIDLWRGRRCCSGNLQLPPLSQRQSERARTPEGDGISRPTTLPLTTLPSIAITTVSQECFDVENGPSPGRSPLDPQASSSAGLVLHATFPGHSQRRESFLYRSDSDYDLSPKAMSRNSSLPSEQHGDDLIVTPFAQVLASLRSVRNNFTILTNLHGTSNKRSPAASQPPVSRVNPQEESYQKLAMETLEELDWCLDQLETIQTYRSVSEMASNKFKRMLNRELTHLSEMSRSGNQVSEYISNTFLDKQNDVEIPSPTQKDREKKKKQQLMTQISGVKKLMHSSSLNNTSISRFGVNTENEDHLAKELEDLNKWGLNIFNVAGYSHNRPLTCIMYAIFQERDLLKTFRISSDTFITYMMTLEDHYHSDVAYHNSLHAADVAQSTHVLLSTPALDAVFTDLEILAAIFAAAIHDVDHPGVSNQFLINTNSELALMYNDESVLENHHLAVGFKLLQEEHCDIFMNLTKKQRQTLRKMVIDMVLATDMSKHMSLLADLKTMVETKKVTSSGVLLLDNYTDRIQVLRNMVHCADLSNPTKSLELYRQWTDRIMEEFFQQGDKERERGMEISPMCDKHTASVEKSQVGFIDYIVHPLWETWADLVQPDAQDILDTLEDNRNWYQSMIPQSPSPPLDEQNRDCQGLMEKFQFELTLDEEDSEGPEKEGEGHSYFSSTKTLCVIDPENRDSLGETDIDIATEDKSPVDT
Structure (SMILES),"activity change, negative = inhibition [1]",Potency [2],"activity, negative = inhibition [3]",Potency [4],Potency [5],Potency [6],"activity change, negative = inhibition [7]","max response [7, 18] [%]","max response [7, 19] [%]",Potency [8],outcome [9],Potency [10],"activity change, negative = inhibition [11]",Potency [12],Potency [13],Potency [14],Potency [15],Potency [16],Potency [17]
NC(=NCc1ccc(Cl)c(Cl)c1)NC(=O)c1nc(Cl)c(N)nc1N,-11.5% [at 38 µM] (inactive),10 µM (active),5.12% [at 38 µM] (inactive),> 46 µM (inactive),> 46 µM (inactive),inactive,0.442% (inactive),-3.02,-2.51,–,–,–,–,–,–,–,–,–,–
COC(=O)c1c(C)c2c(c(C)c1O)OC(=O)c1c(C)c(Cl)c(O)c(Cl)c1O2,–,–,–,–,–,inactive,9.5% (inactive),-4.72,1.33,inactive,inactive,–,–,–,–,–,–,–,–
Clc1ccccc1-c1nc(NC2CCNCC2)c2ccccc2n1,-8.89% (inactive),20 µM (active),3.31% (inactive),> 46 µM (inactive),> 46 µM (inactive),–,1.68% (inactive),15.1,17.6,–,–,> 11.4 µM (inactive),7.15% (inactive),inactive,inactive,10 µM (active),12.6 µM (active),12.6 µM (active),inactive
COc1ccc(Oc2ncc3nc(-c4ccc(Cl)cc4)c(=O)n(C4CC4)c3n2)cc1,-19.7% (inactive),–,-1.97% (inactive),> 9.22 µM (inactive),> 46 µM (inactive),–,4.67% (inactive),-1.25,5.63,–,–,> 11.4 µM (inactive),2.73% (inactive),inactive,–,inactive,inactive,inactive,inactive
